According to PubChem BioAssay (Tox21):
Records with an inconclusive call do not appear. Entries that show only a call come without a potency. The source made the active and inactive calls. Unless noted, calls follow the shape of the dose curve; as a rule, active = well fitted curve in the direction sought with a large enough effect in the repeat runs; inconclusive = weak or mixed curves; inactive = no such curve, though single readings can be large; an effect the other way counts as inactive or inconclusive.

target: Estrogen receptor (Homo sapiens) (UniProt P03372); test: qHTS assay to identify small molecule agonists of the estrogen receptor alpha (ER-alpha) signaling pathway using the BG1 cell line (AID 743079); details: BG1Luc4E2 cells, ERE-luciferase agonist, 22 h; series mostly up to 70.3 µM; also: nearly all actives have a fitted effect of over 20% in size
Potency is read from the fitted curve at half-maximal effect.

Chain of Estrogen receptor (Homo sapiens) (P03372 whole entry, looked up): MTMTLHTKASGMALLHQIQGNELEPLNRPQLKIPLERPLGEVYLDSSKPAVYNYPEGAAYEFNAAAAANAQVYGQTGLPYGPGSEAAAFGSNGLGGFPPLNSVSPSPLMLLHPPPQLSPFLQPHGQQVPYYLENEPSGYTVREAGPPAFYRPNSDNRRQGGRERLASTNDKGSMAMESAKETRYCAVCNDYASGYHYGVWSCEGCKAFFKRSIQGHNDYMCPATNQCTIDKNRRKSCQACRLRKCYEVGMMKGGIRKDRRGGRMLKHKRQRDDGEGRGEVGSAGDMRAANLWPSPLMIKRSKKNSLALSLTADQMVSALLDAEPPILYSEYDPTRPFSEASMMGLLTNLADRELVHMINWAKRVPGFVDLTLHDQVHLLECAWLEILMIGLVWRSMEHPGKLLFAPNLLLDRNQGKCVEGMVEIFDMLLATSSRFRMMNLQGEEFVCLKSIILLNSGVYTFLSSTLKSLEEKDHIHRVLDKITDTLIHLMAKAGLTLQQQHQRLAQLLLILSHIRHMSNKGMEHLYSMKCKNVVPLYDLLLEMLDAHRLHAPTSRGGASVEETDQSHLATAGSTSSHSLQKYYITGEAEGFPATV

Structure (SMILES)	Potency
O=C1OC(CN2CCOCC2)CN1/N=C/c1ccc([N+](=O)[O-])o1 (configuration not stated)	inactive
C=CC(=O)OCCOCCOC(=O)C=C	6.14 µM (active)
CN(Cc1ccc(C(C)(C)C)cc1)Cc1cccc2ccccc12	inactive
CCCCC(CC)COC(=O)COc1ccc(Cl)cc1Cl (configuration not stated)	inactive
CNC(=O)CN(CCN(CCN(CC(=O)[O-])CC(=O)NC)CC(=O)[O-])CC(=O)[O-].O.[Gd+3]	inactive
c1ccc(CNCCNCc2ccccc2)cc1	inactive
C[C@@H]1C[C@H]2O[C@@]3(O[C@@H]2C(C)(C)O)[C@H](O)[C@@]2(C)[C@@H]4CC[C@H]5C(C)(C)[C@@H](O[C@@H]6OC[C@@H](O)[C@H](O)[C@H]6O)CC[C@@]56C[C@@]46CC[C@]2(C)[C@@H]13	inactive
CC1=CC[C@H](C(C)C)C=C1	inactive
CCCCCCCCCCCc1ccccc1	inactive
CC(C)CC(=O)C1C(=O)c2ccccc2C1=O	inactive
N=c1ccn2c(n1)O[C@H]1[C@H](O)[C@@H](CO)O[C@H]12	inactive
CCN(CC)CCOC(=O)C(c1ccccc1)C1CCCCC1 (configuration not stated)	inactive
COc1cc(Cl)ccc1Oc1ccc(Cl)cc1Cl	inactive
C=C(C)C(=O)OCCO	inactive
CCCCCCCCCCCCCCCCOS(=O)(=O)O	inactive
CN1CCN(C(c2ccccc2)c2ccccc2)CC1	inactive
CCCOC(C(=O)OC1CCN(C)CC1)(c1ccccc1)c1ccccc1	inactive
NCC(=O)O	inactive
CCCCc1nc2cccnc2n1Cc1ccc(-c2ccccc2-c2nnn[nH]2)cc1	inactive
O=C(OCCCCCCOC(=O)c1ccccc1)c1ccccc1	43.3 µM (active)

tested on: not listed separately; test: qHTS assay to identify small molecule antagonists of the estrogen receptor alpha (ER-alpha) signaling pathway using the BG1 cell line (AID 743080; calls by dose curve;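 also: BG1 cells stimulated with 17beta-estradiol alongside compound; nearly all actives have a fitted effect of over 25% in size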); details: BG1Luc4E2 ERE-luciferase antagonist mode, luminescence; series mostly up to 70.3 µM
How it was run: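 BG1Luc4E2, endogenous ER-alpha, 4xERE-luc; 5 d charcoal-stripped FBS, phenol red free; 24 h plating; cpd + 17beta-estradiol 21.5 h, 37 C/5% CO2; CellTiter-Fluor viability 30 min, then ONE-Glo luciferase 30 min RT.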

Structure (SMILES)	Potency
O=C1OC(CN2CCOCC2)CN1/N=C/c1ccc([N+](=O)[O-])o1 (configuration not stated)	inactive
CN(Cc1ccc(C(C)(C)C)cc1)Cc1cccc2ccccc12	inactive
CCCCC(CC)COC(=O)COc1ccc(Cl)cc1Cl (configuration not stated)	inactive
CNC(=O)CN(CCN(CCN(CC(=O)[O-])CC(=O)NC)CC(=O)[O-])CC(=O)[O-].O.[Gd+3]	inactive
c1ccc(CNCCNCc2ccccc2)cc1	inactive
C[C@@H]1C[C@H]2O[C@@]3(O[C@@H]2C(C)(C)O)[C@H](O)[C@@]2(C)[C@@H]4CC[C@H]5C(C)(C)[C@@H](O[C@@H]6OC[C@@H](O)[C@H](O)[C@H]6O)CC[C@@]56C[C@@]46CC[C@]2(C)[C@@H]13	inactive
CC1=CC[C@H](C(C)C)C=C1	inactive
CCCCCCCCCCCc1ccccc1	inactive
CC(C)CC(=O)C1C(=O)c2ccccc2C1=O	inactive
N=c1ccn2c(n1)O[C@H]1[C@H](O)[C@@H](CO)O[C@H]12	inactive
CCOC(=O)NCCOc1ccc(Oc2ccccc2)cc1	61.1 µM (active)
CCN(CC)CCOC(=O)C(c1ccccc1)C1CCCCC1 (configuration not stated)	inactive
C=C(C)C(=O)OCCO	inactive
CCCCCCCCCCCCCCCCOS(=O)(=O)O	inactive
CN1CCN(C(c2ccccc2)c2ccccc2)CC1	inactive
CCCOC(C(=O)OC1CCN(C)CC1)(c1ccccc1)c1ccccc1	inactive
NCC(=O)O	inactive
CCCCc1nc2cccnc2n1Cc1ccc(-c2ccccc2-c2nnn[nH]2)cc1	inactive
O=C(OCCCCCCOC(=O)c1ccccc1)c1ccccc1	inactive

tested on: not listed separately; test: qHTS assay to identify small molecule antagonists of the estrogen receptor alpha (ER-alpha) signaling pathway using the BG1 cell line - cell viability counter screen (AID 743081); details: BG1Luc4E2 viability, CellTiter-Fluor, 22 h; series mostly up to 70.3 µM;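 also: compound given together with 17beta-estradiol as the ER stimulus; nearly all actives have a fitted effect of over 45% in size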

Structure (SMILES)	Potency
O=C1OC(CN2CCOCC2)CN1/N=C/c1ccc([N+](=O)[O-])o1 (configuration not stated)	inactive
CC(COCCO)OCCO (configuration not stated)	inactive
Cc1cccc(C)c1NC(=O)CN(CC(=O)O)CC(=O)O	inactive
CN(Cc1ccc(C(C)(C)C)cc1)Cc1cccc2ccccc12	inactive
CCCCC(CC)COC(=O)COc1ccc(Cl)cc1Cl (configuration not stated)	inactive
CNC(=O)CN(CCN(CCN(CC(=O)[O-])CC(=O)NC)CC(=O)[O-])CC(=O)[O-].O.[Gd+3]	inactive
c1ccc(CNCCNCc2ccccc2)cc1	inactive
OCc1cc(C(O)CNCCCCCCOCCCCc2ccccc2)ccc1O (configuration not stated)	23.7 µM (active)
CCC(C)c1cc(C(C)(C)C)c(O)c(C(C)(C)C)c1 (configuration not stated)	inactive
C[C@@H]1C[C@H]2O[C@@]3(O[C@@H]2C(C)(C)O)[C@H](O)[C@@]2(C)[C@@H]4CC[C@H]5C(C)(C)[C@@H](O[C@@H]6OC[C@@H](O)[C@H](O)[C@H]6O)CC[C@@]56C[C@@]46CC[C@]2(C)[C@@H]13	inactive
CC1=CC[C@H](C(C)C)C=C1	inactive
CCCCCCCCCCCc1ccccc1	inactive
CC(C)CC(=O)C1C(=O)c2ccccc2C1=O	inactive
N=c1ccn2c(n1)O[C@H]1[C@H](O)[C@@H](CO)O[C@H]12	inactive
CCOC(=O)NCCOc1ccc(Oc2ccccc2)cc1	inactive
Nc1ccccc1S(=O)(=O)c1ccccc1	inactive
CC(C)=CCC/C(C)=C/CC/C(C)=C/CO	inactive

Structure (SMILES)	Potency
CCN(CC)CCOC(=O)C(c1ccccc1)C1CCCCC1 (configuration not stated)	inactive
CCCCO	inactive
O=C(O)C(S)C(S)C(=O)O (configuration not stated)	inactive
COc1cc(Cl)ccc1Oc1ccc(Cl)cc1Cl	inactive
COC(C)(C)CCO	inactive
C=C(C)C(=O)OCCO	inactive
CCCCCCCCCCCCCCCCOS(=O)(=O)O	inactive
C/C=C/C=C/CO	inactive
CN1CCN(C(c2ccccc2)c2ccccc2)CC1	inactive
NCC(=O)O	inactive
CCCCc1nc2cccnc2n1Cc1ccc(-c2ccccc2-c2nnn[nH]2)cc1	inactive
C=CC(=O)OCCOc1ccccc1	inactive
O=C(OCCCCCCOC(=O)c1ccccc1)c1ccccc1	inactive
Nc1ncn([C@H]2C[C@H](O)[C@@H](CO)O2)c(=O)n1	inactive
COc1ccc(C(=O)Nc2nc3ccccc3c(NCc3ccccc3)c2C#N)cc1	inactive
O=[N+]([O-])c1cccc(S(=O)(=O)O)c1	inactive
